From PubChem
A selection: hits, their analogues and other compounds. The true share with any hit is near 5.8%.
MCF10A rereplic: inducers of DNA re-replication in MCF 10A breast cells; MCF 10A DNA re-replication, Hoechst nuclear intensity, 48 h; Potency, µM (series often up to 46.1 µM), hits mostly activators; actives 2.9% (n = 350,000); AID 624296; note: nearly all actives have a fitted effect of over 50% in size
ALOX12 inh: ALOX12 (human) lipoxygenase inhibition; P18054; purified 12hLO, xylenol orange hydroperoxide absorbance; Potency, µM (series often up to 108 µM), actives largely listed as inhibitors; actives 1.1% (n = 580,000)
Target sequence (P18054 whole entry, looked up): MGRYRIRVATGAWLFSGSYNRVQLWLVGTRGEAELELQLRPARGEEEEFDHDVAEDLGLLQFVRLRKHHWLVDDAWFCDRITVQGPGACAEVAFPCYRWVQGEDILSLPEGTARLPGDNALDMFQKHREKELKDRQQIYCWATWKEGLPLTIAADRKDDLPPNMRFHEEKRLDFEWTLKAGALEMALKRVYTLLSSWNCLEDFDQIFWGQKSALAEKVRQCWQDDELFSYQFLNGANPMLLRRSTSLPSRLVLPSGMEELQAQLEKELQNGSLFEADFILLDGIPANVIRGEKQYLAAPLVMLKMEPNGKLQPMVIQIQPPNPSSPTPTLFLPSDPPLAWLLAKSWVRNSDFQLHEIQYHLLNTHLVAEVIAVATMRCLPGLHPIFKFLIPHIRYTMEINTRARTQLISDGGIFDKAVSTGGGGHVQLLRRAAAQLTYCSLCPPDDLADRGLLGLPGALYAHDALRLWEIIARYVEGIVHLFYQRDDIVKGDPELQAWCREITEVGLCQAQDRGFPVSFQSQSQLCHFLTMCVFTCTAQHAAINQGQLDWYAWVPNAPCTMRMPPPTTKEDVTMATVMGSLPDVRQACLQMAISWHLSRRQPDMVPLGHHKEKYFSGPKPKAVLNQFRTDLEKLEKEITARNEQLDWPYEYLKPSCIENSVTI
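Hydroperoxide product was detected by ferrous iron/xylenol orange as the 573 to 405 nm absorbance ratio. Arachidonic acid at 40 uM (final) was turned over for 30 min at room temperature by 150 nM human 12hLO, pH 7.0 Hepes buffer, after 15 min compound preincubation.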
SW480 rereplic: inducers of DNA re-replication in SW480 colon cancer cells; SW480 DNA re-replication, Hoechst DNA content imaging, 48 h; Potency, µM (top dose mostly 46.1 µM), usual class: activators; actives 1.8% (n = 340,000); AID 624297; note: nearly all actives have a fitted effect of over 55% in size
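Hoechst fluorescence of nuclei (405 nm excitation, 500-530 nm emission) measured by plate-scanning imager after 48 hr compound exposure at 37 C; re-replication scored as increased number of nuclei with elevated intensity.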
KB-3-1 tox: KB-3-1 parental cell cytotoxicity; actives 1.4% (n = 400,000); Potency, µM (highest dose often 46.1 µM), usual class: cytotoxic; KB-3-1 viability, CellTiter-Glo ATP luminescence, 72 h; AID 1347075; note: nearly all actives have a fitted effect of over 60% in size
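Viability of parental KB-3-1 cells, measured by CellTiter-Glo luminescence, followed a 72 h incubation at 37 °C with pinned compounds in phenol-red-free DMEM containing 10% FBS.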
KB-V1 MDR tox: KB-V1 MDR subline cytotoxicity | actives 3.4% (n = 400,000) | KB-V1 MDR cells viability, CellTiter-Glo, 72 h | Potency, µM (doses to about 46.1 µM), most hits filed as cytotoxic; note: nearly all actives have a fitted effect of over 60% in size
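Luminescent ATP read-out (CellTiter-Glo, 10 min) measures survival of drug-selected KB-V1 MDR cells after 72 h, 37 degrees C compound exposure. Medium: phenol-red-free DMEM, 10% FBS. Values from fitted concentration-response curves.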
PINK1 expr mod: changes PINK1 expression; PINK1 immunofluorescence, high-content cytometry, 24 h; Potency, µM (series often up to 76.6 µM), usual class: activators; actives 0.2% (n = 410,000); active = well fitted activation curve with a large enough effect; inconclusive = small, poorly fitted or top-dose-only effect; cell line not stated here; note: nearly all actives have a fitted effect of over 65% in size
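Cells are seeded, rested 12 hours, then given compound at five concentrations or DMSO for 24 hours. After fixation, blocking and antibody staining, PINK1 amount and mitochondrial localization are scored; CCCP serves as control.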
Hits are given with their value; 0 = inactive; ? = inconclusive; - = not tested or not shown; [ ] = another dose, or the depositor's remark. Unless noted, calls come from the whole dose curve; as a rule, active = well fitted curve in the direction sought with a large enough effect; inconclusive = small, poorly fitted or top-dose-only effect, or another doubt; inactive = no such curve, though single readings can be large; an effect the other way counts as inactive or inconclusive.

SMILES	MCF10A rereplic	ALOX12 inh	SW480 rereplic	KB-3-1 tox	KB-V1 MDR tox	PINK1 expr mod
COC(=O)c1cc(C(=O)N2CCN(c3ncccn3)CC2)cc([N+](=O)[O-])c1	0	0	0	0	?	0
COC(=O)c1cc(=O)n(Cc2cccs2)c(=Nc2ccccc2)s1	10µM	0	0	0	?	0
NC(=O)c1c(NC(=O)c2cccs2)sc2c1CCCCCC2	0	?	0	0	?	0
CCN1CCN(c2ccc(S(=O)(=O)N3CCCCC3)cc2NC(=O)c2ccc(F)cc2)CC1	7.3µM	?	?	0	0	0
COc1ccc2nc(C[C@@H]3C[C@@H](C(C)C)[C@H](CNCc4ccccn4)C=C3C)[nH]c2c1	-	0	-	-	-	-
Cc1ccc(CNn2cnnc2SCc2ccc(F)cc2)cc1	0	?	0	?	15µM	0
COCCCN(CCOC)C(=O)c1cc2ccccc2c(OC)n1	-	0	-	-	-	-
Cc1ccc(-c2cc(C(F)(F)F)c(C#N)c(SCCC#N)n2)o1	?	?	9.2µM	0	0	-
CCCn1nc(NC(=O)c2cccs2)c2cc3ccc(C)cc3nc21	?	0	15µM	0	0	0
CCOC(=O)Cc1c(C)nc2c(-c3ccccc3)cnn2c1C	1.3µM	0	?	0	0	0
Cc1cc(C)c(C#N)c(SCC(=O)Nc2cc(C)on2)n1	?	0	?	0	8.2µM	0
Cc1ccc(-n2c(SCC(=O)NC(=O)NCC(C)C)nnc2N2CCCCC2)cc1	-	0	-	-	-	-
CCNc1nc(-c2ccc3c(c2)CCC(=O)N3)cs1	-	20µM	-	-	-	-
Cn1nc(-c2ccc(N3CCOCC3)c(NS(=O)(=O)c3ccc(Cl)cc3)c2)c2ccccc2c1=O	?	0	0[9.22 µM]	?	?	0
COC(=O)C1=CN(c2ccc(C(C)(C)C)cc2)C(N)=C(C#N)C1c1cccc2ccccc12 (centres undefined)	-	?	-	?	0	-
O=C(COc1ccc(F)cc1)N1CCC2(CC1)NC(=O)N(c1ccc(F)cc1)N2	-	2.5µM	-	-	-	-
CC(NC(=O)CCSCCC(=O)NC(C)c1ccccc1)c1ccccc1 (centres undefined)	0	0	0	0	16µM	0
CC(=O)Nc1nn(C)c2nc3cc(C)ccc3cc12	0	?	0	0	0	0
Cc1ccc(S(=O)(=O)NCCc2csc(-c3ccc(Cl)cc3)n2)cc1	-	?	-	?	0	0
CN(c1cccc(NC(=O)c2ccccc2N(Cc2ccccc2)S(C)(=O)=O)c1)S(C)(=O)=O	0	0	0	0	0	0
COc1ccc(C(C)(C)C)cc1NC(=O)Nc1ccc2c(c1)OCO2	?	0	?	0	23.1µM	0
COc1ccc2c(c1)C(CC(C)=O)N(c1ccc(-c3cccs3)cc1)C(c1ccsc1)=C2 (centres undefined)	-	0	-	10µM	0	0
COCc1nnc(NC(=O)c2ccc3c(ccn3C)c2)s1	-	0	-	-	-	-
O=C(NCCNC(=O)Nc1ccc(Cl)cc1)Nc1ccc(Cl)cc1	0	13µM	0	0	0	0
CCCCCCc1nnc(NC(=O)OCC)s1	0	0	0	0	16.4µM	0
SMILES	MCF10A rereplic	ALOX12 inh	SW480 rereplic	KB-3-1 tox	KB-V1 MDR tox	PINK1 expr mod
COc1ccc(CNC(=S)NCc2ccc(F)cc2)cc1OC	0	0	0	0	?	0
Cc1cccc(-n2nnnc2C2(NCc3ccccc3)CCCC2)c1	-	0	-	-	-	-
COc1ccc(CN([C@H](C)CO)S(=O)(=O)N(Cc2ccccc2)[C@H](CO)C(C)C)cc1	0	0	0	0	0	0
CCc1ccc(NC(=S)Nc2cc(C(=O)O)ccc2N2CC3CC(C2)c2cccc(=O)n2C3)cc1 (centres undefined)	0	?	0	0	0	0
CC(=O)C1=C(C)N(Cc2ccc(F)cc2)C(=S)NC1c1cccc(Br)c1 (centres undefined)	-	40µM	-	-	-	-
Cc1cc(C)nc(NC(=O)c2csnn2)c1	0	0	0	0	0	0
CCOC(=O)Cc1nnc(NC(=O)CSc2nnc3c4ccccc4n(C)c3n2)s1	?	0	0.73µM	0	0	0
COc1ccc2oc(C(=O)Nc3ccccc3OC)cc(=O)c2c1	-	0	-	-	-	-
CCOc1cc2c(cc1O)C(=NO)CC1C2CCC2(C)C(O)CCC12 (centres undefined)	?	0	?	0	0	0
